Sampled rows, rich in hits. Any-hit rate of the full collection: about 3.5%.
FBW7 act = human FBW7 E3 ligase activation, primary screen; Q969H0; AlphaScreen FBW7–phospho-cyclin E peptide binding, activator screen; normalized activity (activation), % at 26.1 µM; actives 0.13% (n = 650,000); AID 1259310; in the data active means normalized activity above about 1.9%;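 further: purified mutant Fbw7 with reduced substrate affinity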
Target sequence (Q969H0 whole entry, looked up): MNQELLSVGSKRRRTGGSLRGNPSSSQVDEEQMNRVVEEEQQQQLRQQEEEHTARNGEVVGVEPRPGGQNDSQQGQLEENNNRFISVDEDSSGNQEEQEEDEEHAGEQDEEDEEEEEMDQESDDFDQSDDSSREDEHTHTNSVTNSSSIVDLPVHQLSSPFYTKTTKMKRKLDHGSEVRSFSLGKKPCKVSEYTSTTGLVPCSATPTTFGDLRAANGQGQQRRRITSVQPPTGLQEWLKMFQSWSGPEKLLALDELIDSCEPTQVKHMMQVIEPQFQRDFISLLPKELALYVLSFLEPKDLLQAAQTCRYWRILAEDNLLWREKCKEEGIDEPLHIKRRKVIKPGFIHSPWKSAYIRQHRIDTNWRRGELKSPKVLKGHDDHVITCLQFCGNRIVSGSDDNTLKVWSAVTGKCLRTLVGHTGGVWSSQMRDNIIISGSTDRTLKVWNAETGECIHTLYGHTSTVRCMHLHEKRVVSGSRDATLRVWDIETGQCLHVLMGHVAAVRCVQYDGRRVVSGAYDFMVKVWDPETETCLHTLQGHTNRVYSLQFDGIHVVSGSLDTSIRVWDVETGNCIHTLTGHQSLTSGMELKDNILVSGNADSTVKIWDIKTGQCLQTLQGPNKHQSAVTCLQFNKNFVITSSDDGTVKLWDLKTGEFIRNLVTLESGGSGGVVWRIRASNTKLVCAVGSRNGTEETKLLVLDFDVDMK
TEAD-YAP inh = TEAD-YAP interaction inhibition; HEK-TIYL cells, TEAD-Gal4/YAP UAS-luciferase luminescence; inhibition, % at 9.12 µM; actives 1.4% (n = 640,000); AID 1259422; in the data active means inhibition above about 32%;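 further: 0% = median of test compound wells and 100% = reference inhibitor wells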
GPR151 activ = activators of human GPR151. Q8TDV0. PathHunter beta-arrestin GPR151 cells, luminescence. activation, % at 11.2 µM. actives 1% (n = 650,000). AID 1508602; in the data active means activation above about 4.9%;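 further: 0% = median of compound wells and 100% = cells with positive control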
MITF inh = human MITF inhibition, primary screen; O75030; AlphaScreen MITF homodimerization, bead proximity signal; inhibition, % at 2.6 µM; actives 0.91% (n = 650,000); AID 1259374; in the data active means inhibition above about 50%;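 further: 0% = vehicle wells with protein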
GPR151 confirm = confirmation of human GPR151 activators | AID 1508609 | shares compounds with GPR151 activ | GPR151 PathHunter beta-arrestin cells, luminescence, 90 min; % of EA-reagent control over plate median | 6,700 tested, under 10 active | activation, % at 11.2 µM;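 active means mean percent activation across replicates above the confirmation screen cutoff of 4.91%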
GPR119 ag = activates human GPR119 in a GPR151 counter-screen | actives 0.3% (n = 6,700) | shares compounds with GPR151 activ | AID 1508611 | activation, % at 11.2 µM | GPR119 PathHunter beta-arrestin cells, luminescence, 90 min; 0 = compound-well median, 100 = enzyme-acceptor control;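 active means mean percent activation in the counterscreen above 29.09%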;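 further: counterscreen on off-target GPR119 to flag nonselective hits from the GPR151 activator screen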
* hit, by the source's call; . = not tested or not shown; ! = repeats disagree.

SMILES	FBW7 act	TEAD-YAP inh	GPR151 activ	MITF inh	GPR151 confirm	GPR119 ag
Cn1nccc1CNC(=O)c1ccc(-c2ccccc2)cc1	0	-4	1	7	.	.
O=C(CN1CCN(S(=O)(=O)c2ccccc2)CC1)c1ccco1	0	6	-1	11	.	.
COc1ccc(C2CC(=O)C3=C(C2)NC(C)=C(C(=O)OC2CCCC2)C3c2ccccc2C)cc1OC (stereo unspecified)	0	17	5.3*	10	-1	9
O=C(CC1CCCC1)N1CCC(n2nc(-c3cccs3)oc2=O)CC1	0	2	-1	1	.	.
O=C(CN(c1ccccc1F)S(=O)(=O)c1ccccc1)NCCc1ccccc1	0	2	0	14	.	.
Cc1ccc(NC(=O)c2ccc(Nc3nc(-c4ccccc4)c4cc(C)ccc4n3)cc2)cc1	0	-3	1	4	.	.
CCOc1ccc(NC(=O)C(Sc2ccccc2)c2ccccc2)c([N+](=O)[O-])c1 (stereo unspecified)	0	-14	6.1*	7	1	18
Cc1ccc(-n2c(C)c3c(C)nnc(C)c3c2C)cc1N	0	-5	5.3*	-4	1	-3
CC(C)NC(=O)c1sccc1S(=O)(=O)N1CCN(c2ccccc2F)CC1	0	2	0	10	.	.
Nc1ccc(C(=O)Nc2ccc(Oc3cccc(Oc4ccc(NC(=O)c5ccc(N)cc5)cc4)c3)cc2)cc1	0	0	6.1*	7	-1	-14
COC(=O)c1ccc(NC(=O)COc2cccc(C)c2C)cc1	0	7	1	8	.	.
O=C(CNC(=O)c1cccc(F)c1)N/N=C/c1cc(I)ccc1O	0	12	5.0*	8	0	3
Cn1c(=O)c2c(nc(Cl)n2CC(=O)NCc2ccccc2)n(C)c1=O	0	12	6.5*	15	0	7
COc1cc(CNc2ccc3ncc(-c4ccsc4)n3n2)cc(OC)c1OC	0	-5	1	-8	.	.
CCOC(=O)COc1ccc(S(=O)(=O)Nc2ccc(C(=O)OCC)cc2)cc1	0	0	5.0*	-7	-1	3
Cc1cc(OCCN2CCCC2)ccc1[N+](=O)[O-]	0	-5	1	24	.	.
Cc1ccc(N(CC(N)=O)C2SC(=O)N(c3cccc(C)c3)C2=O)cc1 (stereo unspecified)	0	8	-1	24	.	.
COc1ccc(NC(=O)C(=O)NCCN2CCN(C(=O)c3c(F)cccc3F)CC2)cc1	0	4	5.8*	11	0	12
FC(F)(F)c1ccc(Cn2cnc3c(NCc4nc5ccccc5[nH]4)nc(Nc4ccc(C(F)(F)F)cc4)nc32)cc1	0	0	2	9	.	.
COc1cc(-c2cnn3c(NCc4cccs4)ccnc23)cc(OC)c1OC	0	-23	-1	12	.	.
CC1=NN(c2nc(-c3ccccc3)cc(-c3ccccc3)n2)C(=O)C1	0	1	0	6	.	.
CC(=O)Nc1ccc(S(=O)(=O)Nc2ccc(C(F)(F)F)cc2[N+](=O)[O-])cc1	0	9	7.8*	6	1	15
CC(C)c1ccc(NC(=O)C(c2cc3c(cc2[N+](=O)[O-])OCO3)N2CCc3ccccc32)cc1 (stereo unspecified)	0	2	-2	9	.	.
CCCCC1=CC2=C(c3ccco3)C(=O)C(C)(OC(=O)c3ccc(Cl)nc3)C(=O)C2=CO1 (stereo unspecified)	0	.	6.5*	-7	0	-16
Cc1ccc(C(=O)NN=C2CCC(C)CC2)cc1 (stereo unspecified)	0	-17	8.1*	10	2	-9
SMILES	FBW7 act	TEAD-YAP inh	GPR151 activ	MITF inh	GPR151 confirm	GPR119 ag
CCCNC(=O)c1ccc2nc(-c3ccc(OC)cc3)sc2c1	0	-19	11*	5	-1	-5
CN1CCN(/N=C/C2=C(O)CC(C)(C)CC2=O)CC1	1	-1	8.4*	23	0	4
CCOc1ccc(-n2c(SCC(=O)Nc3ccc(CC)cc3)nc3n[nH]c(C)c3c2=N)cc1	0	13	5.3*	4	2	9
Cc1ccc(CCC(=O)Nc2ccc(Cl)cc2Cl)o1	0	-9	1	14	.	.
CCOc1ccccc1-c1cc(C(=O)Nc2ccc(S(N)(=O)=O)cc2)c2ccccc2n1	0	-1	0	-11	.	.
c1ccc(CNc2cc(Nc3ccncc3)ncn2)cc1	0	-1	5.4*	-5	0	1
CCCNC(=O)c1cccc(N2CCC(N3CCOCC3)CC2)n1	0	3	1	13	.	.
COc1ccc(C(=O)Nc2nnc(C(C)(C)C)s2)cc1[N+](=O)[O-]	0	-13	7.3*	-6	-2	-18
CC(=O)c1ccc(COC(=O)c2cccc([N+](=O)[O-])c2)cc1	0	-3	2	-3	.	.
CC(=O)N1CCc2cc(S(=O)(=O)NCCC(=O)NCCc3ccc(Cl)cc3)ccc21	0	28	6.5*	-7	0	0
COc1ccc(C(=O)Nc2c(C)csc2C(=O)O)cc1	0	-3	4.9*	4	-1	4
O=C(Cc1ccc(Cl)cc1)N/N=C/c1ccccc1[N+](=O)[O-]	0	1	3	-4	.	.
COc1cc(OC)c(NC(=O)Nc2noc3c2COc2ccccc2-3)cc1Cl	0	7	5.2*	3	1	-1
Cc1cccc(-n2cc(-c3ccccc3)c3c(NCCCN4CCOCC4)ncnc32)c1	0	11	-1	4	.	.
Cc1ccccc1OCCCC(=O)Nc1nc(-c2ccccc2)cs1	0	-1	7.1*	-14	-1	0
O=C(Cc1cn(-c2ccc(Cl)nn2)c2ccccc12)NCCOc1ccccc1	0	2	6.9*	5	0	-2
CC1(C)CC(=O)C2=C(C1)N(c1ccc(Cl)cc1)C(N)=C(C#N)C2c1ccccc1 (stereo unspecified)	0	8	1	6	.	.
O=[N+]([O-])c1ccccc1S(=O)(=O)c1ccccc1[N+](=O)[O-]	1	10	5.5*	16	0	-1
FC(F)(F)c1cccc(CNc2nc(Nc3ncccn3)nc3c2ncn3C2CCCCC2)c1	0	4	-1	11	.	.
COc1cc(C(=O)NCCOc2ccc(Cl)cc2C)cc(OC)c1OC	0	2	-1	16	.	.
CC1Cc2nc(SCC(=O)NCc3ccccc3)n(C)c(=O)c2S1 (stereo unspecified)	1	-3	6.4*	11	1	5
CCOC(=O)c1sc2nc(N)c(C#N)c(-c3ccc(Cl)cc3)c2c1N	0	2	6.6*	-2	0	-12
COC(F)(C(=O)Nc1cc(C(=O)O)cc([N+](=O)[O-])c1)C(F)(F)F (stereo unspecified)	0	-1	0	1	.	.
C(=N\n1cnnc1)/c1ccc2c(c1)OCCO2	0	-8	12*	14	0	-6
CN(C)c1ccc(Nc2ncnc3ccc(I)cc23)cc1	0	22	2	15	.	.
CSc1ccc(/C=N\NC(=O)CNc2ccc(C)cc2)cc1	0	-3	5.8*	6	0	-12
O=C(NCCO)c1nnc(Cc2c(F)cccc2Cl)o1	1	4	0	14	.	.

Bioassay records from PubChem BioAssay.
